Measurements published in PubChem BioAssay (Tox21).
Inconclusive results are not listed. Active and inactive are the calls of the source. Unless noted, calls follow the shape of the dose curve; as a rule, active = well fitted curve in the direction sought with a large enough effect in the repeat runs; inconclusive = weak or mixed curves; inactive = flat fitted curve, though single readings scatter.

Tests used:
[1] = qHTS assay to test for compound auto fluorescence at 535 nm (green) in HEK293 cells (AID 720680)
[2] = qHTS assay to test for compound auto fluorescence at 460 nm (blue) in HEK293 cell free culture (AID 720681)
In short: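 Blue fluorescence (Ex 405/Em 460 nm, triamterene-equivalent) was read immediately after pin transfer of compound or DMSO into medium (DMEM, 10% FBS) without cells.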

[3] = qHTS assay to test for compound auto fluorescence at 535 nm (green) in HEK293 cell free culture (AID 720682)
In short: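 Compounds were pin-transferred into cell-free DMEM with 10% FBS, and green fluorescence was read at excitation 485 nm and emission 535 nm. Intensities were expressed as fluorescein-equivalent values.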

[4] = qHTS assay to test for compound auto fluorescence at 590 nm (red) in HEK293 cell free culture (AID 720683)
In short: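 Red-channel autofluorescence of compounds in culture medium (DMEM, 10% FBS), no cells, measured at 540/590 nm. Rose Bengal sodium is the reference fluorophore for equivalence.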

[5] = qHTS assay to test for compound auto fluorescence at 590 nm (red) in HepG2 cell free culture (AID 720684)
In short: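 Plate contents were MEM with 10% FBS plus test compound or DMSO, no cells. Fluorescence was recorded with 540 nm excitation and 590 nm emission.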

[6] = qHTS assay to test for compound auto fluorescence at 460 nm (blue) in HepG2 cell free culture (AID 720685)
In short: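 Compound (23 nL) or DMSO pinned into cell-free MEM with 10% FBS; blue fluorescence read at 405/460 nm excitation/emission, expressed as auto-fluorescence equivalency to triamterene.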

[7] = qHTS assay to test for compound auto fluorescence at 535 nm (green) in HepG2 cell free culture (AID 720686)
[8] = qHTS assay to test for compound auto fluorescence at 460 nm (blue) in HepG2 cells (AID 720687)
In short: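 Blue-channel autofluorescence (Ex/Em 405/460 nm, triamterene-equivalent) was measured after 1 hr compound exposure at 37 C, 5% CO2. Cells were HepG2, plated overnight at 37 C in MEM plus 10% FBS.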

[9] = molecular target: Glucocorticoid receptor (Homo sapiens) (UniProt P04150); assay: qHTS assay to identify small molecule agonists of the glucocorticoid receptor (GR) signaling pathway (AID 720691; active = well fitted activation curve with a large enough effect in the signal ratio in the repeat runs, not every such curve was filed as active; the % refers to the signal ratio)
In short: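 qHTS in GR-bla HeLa cells: 4 h settling at 37 C/5% CO2, 18 h compound incubation at 37 C, 2 h LiveBLAzer B/G FRET substrate at room temperature, fluorescence intensity measured.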

[10] = molecular target: Glucocorticoid receptor (Homo sapiens) (UniProt P04150); assay: qHTS assay to identify small molecule antagonists of the glucocorticoid receptor (GR) signaling pathway (AID 720692; active = well fitted inhibition curve with a large enough effect in the signal ratio in the repeat runs, not every such curve was filed as active; the % refers to the signal ratio)
In short: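 Inhibition of glucocorticoid signalling is measured in HeLa cells with a GRE-controlled beta-lactamase reporter; cells are co-treated with compound and 5 nM dexamethasone (final) for 18 h before FRET substrate readout.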

Measured: Potency

Glucocorticoid receptor (Homo sapiens), sequence (P04150 whole entry, looked up): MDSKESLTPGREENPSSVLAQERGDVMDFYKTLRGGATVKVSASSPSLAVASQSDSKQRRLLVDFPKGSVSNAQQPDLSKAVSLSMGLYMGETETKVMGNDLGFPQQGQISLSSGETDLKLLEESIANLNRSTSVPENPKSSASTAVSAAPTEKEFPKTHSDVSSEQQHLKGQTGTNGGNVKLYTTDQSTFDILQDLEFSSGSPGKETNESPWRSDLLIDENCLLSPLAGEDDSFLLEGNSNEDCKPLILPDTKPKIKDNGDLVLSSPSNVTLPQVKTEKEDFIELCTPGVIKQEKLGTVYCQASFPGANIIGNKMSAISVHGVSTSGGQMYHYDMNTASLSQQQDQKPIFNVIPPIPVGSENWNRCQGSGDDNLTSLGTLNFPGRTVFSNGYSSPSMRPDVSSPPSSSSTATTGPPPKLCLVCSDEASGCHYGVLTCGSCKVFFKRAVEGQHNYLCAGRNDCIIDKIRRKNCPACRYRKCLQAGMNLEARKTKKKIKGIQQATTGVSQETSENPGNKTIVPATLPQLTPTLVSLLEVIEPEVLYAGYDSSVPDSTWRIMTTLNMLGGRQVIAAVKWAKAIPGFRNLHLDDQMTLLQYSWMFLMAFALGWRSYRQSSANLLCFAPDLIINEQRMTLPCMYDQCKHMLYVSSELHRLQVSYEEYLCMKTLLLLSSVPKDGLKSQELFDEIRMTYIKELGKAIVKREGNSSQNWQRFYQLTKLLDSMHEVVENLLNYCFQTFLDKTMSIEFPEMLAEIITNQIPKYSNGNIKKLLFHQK

CN(C)C(=O)Nc1cccc(C(F)(F)F)c1
not listed: [9] | [10]
inactive: all other assays above

Oc1c(Br)cc(Br)cc1Br
not listed: [9] | [10]
inactive: all other assays above

O=C(O)Cc1ccccc1
not listed: [9] | [10]
inactive: all other assays above

Cc1cc(Cl)ccc1OC(C)C(=O)O (stereo not drawn)
not listed: [9] | [10]
inactive: all other assays above

COc1cc(-c2ccc(N)c(OC)c2)ccc1N
not listed: [9] | [10]
inactive: all other assays above

Nc1cccc(Cl)c1
not listed: [9] | [10]
inactive: all other assays above

N#CN=C(N)N
not listed: [9] | [10]
inactive: all other assays above

CN(C)NC(=O)CCC(=O)O
not listed: [9] | [10]
inactive: all other assays above

CCCOC(=O)c1ccccc1C(=O)OCCC
not listed: [9] | [10]
inactive: all other assays above

Nc1ccc(N)cc1
not listed: [9] | [10]
inactive: all other assays above

Nc1ccc([As](=O)(O)O)cc1
not listed: [9] | [10]
inactive: all other assays above

COC(C)(C)CCCC(C)C/C=C/C(C)=C/C(=O)OC(C)C (stereo not drawn)
not listed: [9] | [10]
inactive: all other assays above

Cc1cccc(N)c1
not listed: [9] | [10]
inactive: all other assays above

Oc1ccc(Cl)cc1
not listed: [9] | [10]
inactive: all other assays above

O=S(=O)(O)OOS(=O)(=O)O
not listed: [9] | [10]
inactive: all other assays above

CNC(=O)Oc1cccc2ccccc12
not listed: [9] | [10]
inactive: all other assays above

O=C(O)CCCc1ccc(N(CCCl)CCCl)cc1
not listed: [9] | [10]
inactive: all other assays above

OCc1ccco1
not listed: [9] | [10]
inactive: all other assays above

CC(C)c1cccc(C(C)C)c1O
not listed: [9] | [10]
inactive: all other assays above

C=CCN=C=S
not listed: [9] | [10]
inactive: all other assays above

Cc1ccc(N)cc1
not listed: [9] | [10]
inactive: all other assays above

Cc1ccccc1N
not listed: [9] | [10]
inactive: all other assays above

CCCCCCCCCCCCCCCCCC(=O)O
not listed: [9] | [10]
inactive: all other assays above

NNc1ccccc1
not listed: [9] | [10]
inactive: all other assays above

Nc1cc(Cl)cc(Cl)c1
not listed: [9] | [10]
inactive: all other assays above

CNC(=O)O/N=C(\SC)C(=O)N(C)C
not listed: [9] | [10]
inactive: all other assays above

N#Cc1ccccn1
not listed: [9] | [10]
inactive: all other assays above

[N-]=[N+]=CC(=O)OC[C@H](N)C(=O)O
not listed: [9] | [10]
inactive: all other assays above

CCSC(=O)N1CCCCCC1
not listed: [9] | [10]
inactive: all other assays above

CN(C)C(=O)C(c1ccccc1)c1ccccc1
not listed: [9] | [10]
inactive: all other assays above

COC(=O)Nc1cccc(OC(=O)Nc2cccc(C)c2)c1
inactive: all assays above

C/C=C/c1ccc2c(c1)OCO2
not listed: [9] | [10]
inactive: all other assays above

CNC(=O)O/N=C/C(C)(C)SC
inactive: all assays above

Cc1ccc(O)c(C)c1
inactive: all assays above

CCOP(=S)(OCC)Oc1ccc([N+](=O)[O-])cc1
inactive: all assays above

COc1nc(NC(C)C)nc(NC(C)C)n1
inactive: all assays above

C=C(C)C(=O)OCC(CC)CCCC (stereo not drawn)
inactive: all assays above

CN(C)C(=O)Cl
inactive: all assays above

CC(=O)C1CCOC1=O (stereo not drawn)
inactive: all assays above

Cc1cccc(C)c1NC(=O)CN1CCCC1=O
inactive: all assays above

O=P1(NCCCl)OCCCN1CCCl (stereo not drawn)
inactive: all assays above

CNC(=O)O/N=C/C(C)(C)S(C)(=O)=O
inactive: all assays above

O=[N+]([O-])c1ccc(Cl)c(Cl)c1
inactive: all assays above

Cc1cccc(C)c1N
inactive: all assays above

CCOC(=O)CC(SP(=O)(OC)OC)C(=O)OCC (stereo not drawn)
inactive: all assays above

CC12CC1(C)C(=O)N(c1cc(Cl)cc(Cl)c1)C2=O (stereo not drawn)
inactive: all assays above

COS(=O)(=O)OC
inactive: all assays above

CNCC(O)c1ccc(O)cc1 (stereo not drawn)
inactive: all assays above

Cc1cccc(N)c1C
inactive: all assays above
